# CF NFkB block = inhibitors of PAF-induced NF-kB signaling, primary screen, cell-based, GFP fluorescence, uHTS; hit rate 0.86% among 360,000; inhibition, % at 5 µM; KKLEB NF-kB-GFP reporter, GFP fluorescence overnight;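 active means at least 50% inhibition at 5 µM, scaled per plate between neutral and stimulator controls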;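 further: PAF is a Pseudomonas aeruginosa culture filtrate used as stimulus; plate controls were PAF-stimulated DMSO wells for no effect and unstimulated DMSO wells for full effect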
# Peg3 promoter = Peg3 promoter-driven luciferase inhibitors, primary screen, cell-based, HeLa, luciferase luminescence; HeLa PEG-Prom luciferase reporter, overnight; inhibition, % at 20 µM; hit rate 1.7% among 360,000;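 active means inhibition of at least 50% at 20 µM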
# KKLEB tox = cytotoxicity in KKLEB CF airway cells, primary screen, cytotoxicity control for CF NF-kB inhibitor project, cell-based, uHTS, fluorescence assay plates; hit rate 0.36% among 360,000; activity change (cytotoxicity), % at 5 µM; KKLEB CF airway cells viability, ATPlite luminescence, overnight; active compounds read low; cells stimulated with P. aeruginosa culture filtrate; AID 602141, 2011;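 active means corrected activity change at or below -50% at 5 µM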
# TROY NFkB inh = inhibitors of TROY-driven NF-kB signaling, primary screen, Q293 LMP1-TROYcd cells, NF-kB luciferase, uHTS; Q293 LMP1-TROYcd NF-kB luciferase reporter, 4 h; inhibition, % at 10 µM; hit rate 0.98% among 360,000; AID 1347056, 2019;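 active means compounds whose plate-normalised and pattern-corrected inhibition of the luciferase reporter signal at the single screening dose is 50% or more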
# TWEAK-Fn14 inh = inhibitors of TWEAK-Fn14 signaling, primary screen, luciferase reporter cells, uHTS. hit rate 2% among 360,000. inhibition, % at 10 µM. TWEAK-stimulated Fn14 reporter cells, luciferase luminescence, 8 h. AID 1159606, 2016; in the data active means inhibition above about 50%
# HIF-2a block = HIF-2a reporter inhibitors, primary screen, luminescence, 786-0 RCC cells; hit rate 0.72% among 360,000; inhibition, % at 18.8 µM; AID 624352, 2012; 786-0 RCC cells HIF-2a reporter, luciferase luminescence, overnight;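 active means inhibition of the luminescence signal of 40% or more relative to plate controls, in a single-dose primary screen at 18.75 µM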
# Mdm2-MdmX confirm = retested Mdm2-MdmX interaction blockers, confirmation, cell-based, luminescence, single concentration, set 2; shares compounds with HIF-2a block; SaOS-2 split-luciferase Mdm2/MdmX complementation; inhibition, % at 8 µM; hit rate 99% among 740;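 active means mean inhibition of the luminescence signal across two replicates at or above 26 percent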
# Target sequence (O15151 whole entry, looked up): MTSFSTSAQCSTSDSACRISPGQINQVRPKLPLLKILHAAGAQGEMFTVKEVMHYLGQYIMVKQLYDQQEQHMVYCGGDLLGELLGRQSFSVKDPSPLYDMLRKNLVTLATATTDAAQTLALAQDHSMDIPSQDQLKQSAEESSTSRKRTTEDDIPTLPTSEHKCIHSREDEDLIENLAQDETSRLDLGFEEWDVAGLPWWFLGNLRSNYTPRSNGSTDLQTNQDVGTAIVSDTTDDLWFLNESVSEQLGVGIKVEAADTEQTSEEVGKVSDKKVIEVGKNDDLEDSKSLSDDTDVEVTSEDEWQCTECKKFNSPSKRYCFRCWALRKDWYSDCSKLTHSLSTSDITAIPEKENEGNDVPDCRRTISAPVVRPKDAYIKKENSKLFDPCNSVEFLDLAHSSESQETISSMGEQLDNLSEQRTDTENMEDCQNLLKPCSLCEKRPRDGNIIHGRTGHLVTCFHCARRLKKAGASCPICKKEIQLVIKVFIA
# Target sequence (Q00987 whole entry, looked up): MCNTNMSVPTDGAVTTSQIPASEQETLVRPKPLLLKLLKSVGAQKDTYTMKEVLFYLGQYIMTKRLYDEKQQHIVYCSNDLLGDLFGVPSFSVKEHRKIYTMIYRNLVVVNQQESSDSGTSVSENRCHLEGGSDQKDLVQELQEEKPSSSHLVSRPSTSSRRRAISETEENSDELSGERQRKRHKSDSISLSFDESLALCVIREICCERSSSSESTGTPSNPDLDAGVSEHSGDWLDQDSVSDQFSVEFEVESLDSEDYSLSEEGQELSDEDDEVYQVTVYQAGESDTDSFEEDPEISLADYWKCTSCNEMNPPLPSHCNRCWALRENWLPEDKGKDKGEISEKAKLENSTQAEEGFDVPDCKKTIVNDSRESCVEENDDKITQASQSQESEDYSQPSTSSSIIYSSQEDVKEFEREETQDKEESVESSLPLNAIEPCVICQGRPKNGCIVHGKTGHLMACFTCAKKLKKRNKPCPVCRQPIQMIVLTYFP
# HIF-2a inh conf = HIF-2a reporter inhibitor retest, confirmation, luminescence, 786-0 RCC cells; AID 651580, 2012; inhibition, % at 18.8 µM; shares compounds with HIF-2a block; HIF-2a luciferase reporter luminescence, overnight; hit rate 56% among 1,800;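 active means mean inhibition across four replicates of at least 40 percent at the single tested concentration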
# HIF-1a counter = HIF-1a luciferase reporter signal reduction – MiaPaCa-2 cells, single concentration, counter-screen for HIF-2a inhibitor project, confirmation. MiaPaCa-2 HIF-1a luciferase reporter, desferoxamine, overnight. AID 651589, 2012. shares compounds with HIF-2a block. hit rate 72% among 1,800. inhibition, % at 18.8 µM;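 active means mean inhibition of the reporter signal across four replicates at the single tested dose of 50% or more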
# * = called active by the depositor; / = not tested or not shown; ! = not active in a repeat. Sampled rows, rich in hits. Any-hit rate of the full collection: about 4%.
SMILES,CF NFkB block,Peg3 promoter,KKLEB tox,TROY NFkB inh,TWEAK-Fn14 inh,HIF-2a block,HIF-2a inh conf,HIF-1a counter,others
Cc1nc2cc(-c3ccccc3)nn2c(C)c1CCC(=O)N1CCC2(CC1)OCCO2,1.7,-40.6,-6.1,-7.8,5.2,69.8*,80.8*,35.9,
CC(=O)OCC12CC(OC(=O)CC(C)C)C(C)=CC1OC1C(O)C(OC(C)=O)C2(C)C12CO2 (stereo not given),92.8*,96.9*,-63.0*,82.1*,92.8*,82.0*,78.9*,102.5*,
COc1cc2c3cc1Oc1cc(ccc1O)C[C@@H]1c4c(cc(OC)c(O)c4Oc4cccc(c4)C[C@@H]3N(C)CC2)CC[N+]1(C)C,9.3,5.2,6.8,3.3,-4.2,-0.4,/,/,
COc1cc(/C=C/[N+](=O)[O-])ccc1O,-32.7,17.6,1.0,3.1,-6.1,69.7*,52.1*,20.6,
CN(C)N=O,5.1,-6.9,5.8,-6.5,-3.2,11.4,/,/,
Cc1ccc(S(=O)(=O)CC(=O)c2cc(C)c(OC(=O)N(C)C)c(C)c2)cc1,-4.5,-19.4,4.5,-11.8,-0.8,-46.1,/,/,
O=c1c2ccccc2nc(/C=C/c2ccc([N+](=O)[O-])o2)n1-c1ccc(O)cc1,12.1,103.2*,0.6,33.2,92.6*,66.9*,1.6,104.6*,
CC[C@]12C=CCN3CCC4(c5cc(Br)c(OC)cc5N(C)C4[C@@](O)(C(=O)OC)[C@@H]1OC(C)=O)C32 (stereo not given in full),15.7,12.3,-17.8,0.1,-1.7,40.5*,-4.0,15.4,
C[C@H]1CCC/C=C/[C@@H]2C[C@H](O)C[C@H]2[C@H](O)/C=C/C(=O)O1,76.3*,42.6,16.7,-66.3,55.1*!,59.8*,43.4*,74.8*,Mdm2-MdmX confirm=96.3*
CC1CCOC(=O)C=CC=CC(=O)OC2CC3OC4C5OC5(C)C(O)CC4(COC(=O)C1O)C2(C)C31CO1 (stereo not given),90.3*,98.5*,-9.0,85.6*,103.2*,66.7*,55.9*,103.1*,
CC1CCSP(=O)(Oc2ccccc2)O1 (stereo not given),-3.2,4.7,2.6,-10.0,-8.2,15.1,/,/,
Cc1cccc(C)c1OP(N)(=O)Oc1c(C)cccc1C,10.8,15.5,-23.2,7.1,4.4,33.9,/,/,
COc1ccc(-c2ccc3c(c2)CN(C(=O)NC2CCCCC2)Cc2cnnn2-3)cc1,33.7,5.1,-15.3,4.3,-4.2,10.9,/,/,
CCc1ccc2nc(N3CCC(C(=O)N4CCC5(CC4)OCCO5)CC3)sc2c1,-4.5,-99.0,10.0,-12.2,1.4,-131.4,/,/,
COc1ccc(-c2nc3ccccc3c(=O)o2)cc1,11.4,-154.6,-3.9,-63.7,-19.4,-138.0,/,/,
Nc1ccc(Cl)c(Cl)c1,-22.4,5.8,-16.6,-12.3,20.7,-3.1,/,/,
CCc1nc2ccc(Br)cc2c(=O)n1-c1ccccc1C(F)(F)F,10.5,26.4,-7.3,21.8,19.8,17.7,/,/,
COC(=O)[C@@H]1[C@@H](C(=O)OC)C2(c3ccccc3-c3ccccc32)N(c2ccc(Cl)cc2)N1C#N,92.2*,106.9*,-74.8*,83.8*,26.1,93.6*,92.4*,105.8*,
C[C@H]1O[C@@H](OC2CC[C@]3(C=O)[C@H]4CC[C@]5(C)[C@@H](C6=CC(=O)OC6)CC[C@]5(O)[C@@H]4CC[C@]3(O)C2)CC2OC(C)(C)OC21 (stereo not given in full),92.8*,106.6*,-70.8*,42.2,81.1*,51.4*,33.0,103.3*,
CN1CCN(c2ccc3c(c2)S(=O)(=O)c2ccccc2C3=O)CC1,-7.7,-284.2,-10.3,-31.8,-21.6,-222.6,/,/,
CC(=O)O[C@H]1C[C@@H]2OC3C=C(C)CCC3(C)[C@@]1(C)[C@@]21CO1 (stereo not given in full),89.5*,96.1*,-19.1,78.2*,96.9*,48.0*,64.5*,102.3*,
CCn1c(=N)n(Cc2ccccc2F)c2ccccc21,-27.3,10.1,11.0,-3.2,-6.5,20.1,/,/,
Cc1nc2cc(-c3cccc(F)c3)nn2c(C)c1CCC(=O)N1CCC2(CC1)OCCO2,-6.2,-50.8,5.5,-27.8,-17.8,75.2*,82.4*,52.7*,
CC(=O)Nc1ccc(OC(=O)N2CCCCC2)cc1,7.1,-3.0,-2.0,7.8,-8.0,85.4*,95.4*,53.2*,
COC(=O)C1=C(c2ccc(C(C)=O)cc2)C[C@@H]2CC[C@H]1N2C(=O)NC1Cc2ccccc2C1,-19.1,-1.6,0.4,-17.5,1.6,6.4,/,/,
SMILES,CF NFkB block,Peg3 promoter,KKLEB tox,TROY NFkB inh,TWEAK-Fn14 inh,HIF-2a block,HIF-2a inh conf,HIF-1a counter,others
C#CC1(O)CCC2C3CCC4=C/C(=N/OCC(=O)NCC(=O)NC(C(=O)O)C(C)C)CC[C@]4(C)C3CC[C@@]21C (stereo not given in full),22.1,-22.2,4.4,-2.8,-0.4,13.9,/,/,
COc1cc(C=C2C(=O)NC(=O)NC2=O)ccc1OCc1ccc([N+](=O)[O-])cc1,-24.2,-248.1,-1.6,-19.6,-2.0,-203.1,/,/,
OC(CN1CCOCC1)c1csc2ccccc12 (stereo not given),-5.2,10.3,-12.4,-7.8,16.9,21.3,/,/,
CCOC(=O)[C@]12Cc3c(cc(OC)c(OC)c3OC)[C@H]1N(C1CCCCC1)C(=O)c1ccccc12,/,/,/,45.4,47.7,76.4*,90.0*,105.4*,
COP(=O)(NC(C)=O)SC (stereo not given),-1.1,-0.6,-3.1,-27.4,-12.0,0.7,/,/,
CCOC(=O)[C@]12Cc3ccc(C)cc3[C@H]1N(C1CCCCC1)C(=O)c1cc(OC)ccc12,/,/,/,47.9,101.2*,95.2*,99.4*,106.1*,
N=C(N)c1c(O)n(C2CCCCC2)c(=O)n(C2CCCCC2)c1=O,27.2,77.0*,-20.2,22.8,36.1,52.1*,23.9,97.0*,
